In the supplement of paper PMC10849652:
Of roughly 7,900 targets only a part is listed; those with a hit were picked by preference. About 0.6% of all pairs of compound and target were hits. Unmarked numbers belong to inactive results.

Experiments:
Test in all cases: log2 fold change, soluble protein after heating vs DMSO (PISA); higher = thermal stabilisation; K562 cells, 10 uM, 30 min; active = over 0.2 and 3.5 SD of the protein, either way, in both replicates (recomputed)
[1] = compound: COC1=CC=C(C=C1)CN2C=CC3=C2C=C(C=C3)C(=O)NO
Summary of the method: (§1)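 K562 cells (2×10^6 cells/mL) were treated with 10 μM compound for 30 min, and aliquots were heated for 3 min over 48°C-58°C. Pooled aliquots were extracted in PBS with 0.5% NP-40 at 4°C, and the supernatant after 21,000xg for 90 min was measured by TMTpro 16plex LC-MS/MS with channel sums equalised. Reported thermal stability, relative to control samples and from duplicates, is a log2 fold change.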

filanesib = compound: CON(C)C(=O)N1N=C(c2cc(F)ccc2F)S[C@@]1(CCCN)c1ccccc1 [filanesib]
Summary of the method: as §1

zotarolimus = compound: CO[C@H]1C[C@@H]2CC[C@@H](C)[C@@](O)(O2)C(=O)C(=O)N2CCCC[C@H]2C(=O)O[C@H]([C@H](C)C[C@@H]2CC[C@H](n3cnnn3)[C@H](OC)C2)CC(=O)[C@H](C)/C=C(\C)[C@@H](O)[C@@H](OC)C(=O)[C@H](C)C[C@H](C)/C=C/C=C/C=C/1C [zotarolimus]
Summary of the method: as §1

idasanutlin = compound: COc1cc(C(=O)O)ccc1NC(=O)[C@@H]1N[C@@H](CC(C)(C)C)[C@](C#N)(c2ccc(Cl)cc2F)[C@H]1c1cccc(Cl)c1F [idasanutlin]
Summary of the method: as §1

alisertib = compound: COc1cc(Nc2ncc3c(n2)-c2ccc(Cl)cc2C(c2c(F)cccc2OC)=NC3)ccc1C(=O)O [alisertib]
Summary of the method: as §1

[2] = compound: COc1cc2nc(-c3cc(F)ccc3O)nc(N[C@@H]3CNC[C@H]3C(C)(C)O)c2cc1OC
Summary of the method: as §1

gefitinib = compound: COc1cc2ncnc(Nc3ccc(F)c(Cl)c3)c2cc1OCCCN1CCOCC1 [gefitinib]
Summary of the method: as §1

[3] = compound: COc1cccc2cc(-c3nc([C@H]4CC[C@H](C(=O)O)CC4)n4ncnc(N)c34)[nH]c12
Summary of the method: as §1

lapatinib = compound: CS(=O)(=O)CCNCc1ccc(-c2ccc3ncnc(Nc4ccc(OCc5cccc(F)c5)c(Cl)c4)c3c2)o1 [lapatinib]
Summary of the method: as §1

pictilisib = compound: CS(=O)(=O)N1CCN(Cc2cc3nc(-c4cccc5[nH]ncc45)nc(N4CCOCC4)c3s2)CC1 [pictilisib]
Summary of the method: as §1

Sequence of UniProt O43847 (O43847 whole entry, looked up): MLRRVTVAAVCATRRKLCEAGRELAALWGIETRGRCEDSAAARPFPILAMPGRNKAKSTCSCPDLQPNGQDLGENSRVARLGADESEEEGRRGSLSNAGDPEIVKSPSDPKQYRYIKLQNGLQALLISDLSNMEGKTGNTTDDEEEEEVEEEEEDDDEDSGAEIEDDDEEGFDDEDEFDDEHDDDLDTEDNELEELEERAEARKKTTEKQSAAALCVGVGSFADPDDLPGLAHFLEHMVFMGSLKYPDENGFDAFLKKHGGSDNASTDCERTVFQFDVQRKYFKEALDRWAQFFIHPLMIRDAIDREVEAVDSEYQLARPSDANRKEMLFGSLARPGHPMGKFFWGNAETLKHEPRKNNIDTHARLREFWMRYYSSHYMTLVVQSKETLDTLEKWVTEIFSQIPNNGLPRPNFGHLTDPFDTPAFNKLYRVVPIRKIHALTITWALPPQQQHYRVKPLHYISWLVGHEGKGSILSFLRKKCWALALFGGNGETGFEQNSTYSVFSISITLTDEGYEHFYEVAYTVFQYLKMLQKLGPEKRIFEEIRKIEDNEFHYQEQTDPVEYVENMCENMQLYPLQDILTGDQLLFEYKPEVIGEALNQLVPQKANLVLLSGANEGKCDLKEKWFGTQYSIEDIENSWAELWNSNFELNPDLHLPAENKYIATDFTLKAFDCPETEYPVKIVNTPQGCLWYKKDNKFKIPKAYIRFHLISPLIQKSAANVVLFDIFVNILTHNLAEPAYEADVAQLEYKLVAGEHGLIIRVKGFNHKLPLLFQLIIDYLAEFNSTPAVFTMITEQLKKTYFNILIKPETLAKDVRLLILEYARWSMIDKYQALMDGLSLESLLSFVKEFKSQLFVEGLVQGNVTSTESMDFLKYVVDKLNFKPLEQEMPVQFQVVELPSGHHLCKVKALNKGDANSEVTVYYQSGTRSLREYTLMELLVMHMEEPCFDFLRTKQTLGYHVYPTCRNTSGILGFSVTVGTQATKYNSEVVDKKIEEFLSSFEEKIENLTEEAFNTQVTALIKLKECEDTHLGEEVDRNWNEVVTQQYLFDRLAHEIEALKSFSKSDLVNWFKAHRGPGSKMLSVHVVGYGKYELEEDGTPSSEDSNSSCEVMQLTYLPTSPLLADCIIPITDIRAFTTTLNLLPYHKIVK
Sequence of UniProt Q4G0T1 (Q4G0T1 whole entry, looked up): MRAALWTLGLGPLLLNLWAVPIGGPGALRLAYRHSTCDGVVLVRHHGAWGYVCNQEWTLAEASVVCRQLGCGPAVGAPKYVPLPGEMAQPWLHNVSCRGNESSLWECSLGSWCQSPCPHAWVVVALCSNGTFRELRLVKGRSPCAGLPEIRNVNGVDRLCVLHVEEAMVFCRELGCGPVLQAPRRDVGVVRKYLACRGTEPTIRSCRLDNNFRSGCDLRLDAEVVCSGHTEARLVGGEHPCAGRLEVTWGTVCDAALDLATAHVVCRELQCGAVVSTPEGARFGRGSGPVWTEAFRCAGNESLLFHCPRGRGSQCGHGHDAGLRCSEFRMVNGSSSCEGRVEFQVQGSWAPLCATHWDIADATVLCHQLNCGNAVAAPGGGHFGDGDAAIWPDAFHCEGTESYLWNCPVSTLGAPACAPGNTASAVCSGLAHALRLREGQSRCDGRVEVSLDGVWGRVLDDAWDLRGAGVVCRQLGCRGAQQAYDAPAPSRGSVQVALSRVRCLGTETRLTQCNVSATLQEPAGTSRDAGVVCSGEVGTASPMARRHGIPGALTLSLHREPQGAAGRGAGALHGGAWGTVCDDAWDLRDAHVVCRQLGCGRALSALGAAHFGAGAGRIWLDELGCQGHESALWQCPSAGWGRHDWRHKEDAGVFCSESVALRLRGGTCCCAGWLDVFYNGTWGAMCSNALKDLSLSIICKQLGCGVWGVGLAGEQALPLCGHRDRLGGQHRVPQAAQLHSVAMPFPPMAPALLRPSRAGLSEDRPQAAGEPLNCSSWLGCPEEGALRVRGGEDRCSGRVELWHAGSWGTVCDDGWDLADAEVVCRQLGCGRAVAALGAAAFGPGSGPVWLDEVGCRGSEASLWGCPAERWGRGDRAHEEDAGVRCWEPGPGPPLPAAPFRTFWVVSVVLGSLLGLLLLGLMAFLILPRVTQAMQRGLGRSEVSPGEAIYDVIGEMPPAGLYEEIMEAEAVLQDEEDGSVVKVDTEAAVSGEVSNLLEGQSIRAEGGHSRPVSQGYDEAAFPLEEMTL
Sequence of UniProt Q96BN8 (Q96BN8 whole entry, looked up): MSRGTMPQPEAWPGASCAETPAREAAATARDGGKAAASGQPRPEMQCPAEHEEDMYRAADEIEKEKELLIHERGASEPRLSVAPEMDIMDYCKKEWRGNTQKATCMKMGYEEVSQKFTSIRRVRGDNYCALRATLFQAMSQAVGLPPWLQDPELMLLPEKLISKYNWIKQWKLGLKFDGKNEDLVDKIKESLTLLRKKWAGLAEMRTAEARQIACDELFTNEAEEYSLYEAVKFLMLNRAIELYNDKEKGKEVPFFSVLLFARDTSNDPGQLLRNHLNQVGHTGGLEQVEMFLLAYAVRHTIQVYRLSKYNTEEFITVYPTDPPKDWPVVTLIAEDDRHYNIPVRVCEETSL
Sequence of UniProt Q9NR45 (Q9NR45 whole entry, looked up): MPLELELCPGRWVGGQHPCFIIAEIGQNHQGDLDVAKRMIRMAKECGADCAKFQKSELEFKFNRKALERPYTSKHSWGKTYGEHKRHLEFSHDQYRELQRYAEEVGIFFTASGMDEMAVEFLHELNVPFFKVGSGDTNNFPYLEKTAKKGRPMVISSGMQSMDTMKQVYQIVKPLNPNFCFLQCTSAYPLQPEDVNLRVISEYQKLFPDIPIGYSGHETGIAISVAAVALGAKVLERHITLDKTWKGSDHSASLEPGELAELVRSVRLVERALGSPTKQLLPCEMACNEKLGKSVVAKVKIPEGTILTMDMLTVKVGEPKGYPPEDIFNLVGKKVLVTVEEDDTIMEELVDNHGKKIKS
Sequence of UniProt Q96I59 (Q96I59 whole entry, looked up): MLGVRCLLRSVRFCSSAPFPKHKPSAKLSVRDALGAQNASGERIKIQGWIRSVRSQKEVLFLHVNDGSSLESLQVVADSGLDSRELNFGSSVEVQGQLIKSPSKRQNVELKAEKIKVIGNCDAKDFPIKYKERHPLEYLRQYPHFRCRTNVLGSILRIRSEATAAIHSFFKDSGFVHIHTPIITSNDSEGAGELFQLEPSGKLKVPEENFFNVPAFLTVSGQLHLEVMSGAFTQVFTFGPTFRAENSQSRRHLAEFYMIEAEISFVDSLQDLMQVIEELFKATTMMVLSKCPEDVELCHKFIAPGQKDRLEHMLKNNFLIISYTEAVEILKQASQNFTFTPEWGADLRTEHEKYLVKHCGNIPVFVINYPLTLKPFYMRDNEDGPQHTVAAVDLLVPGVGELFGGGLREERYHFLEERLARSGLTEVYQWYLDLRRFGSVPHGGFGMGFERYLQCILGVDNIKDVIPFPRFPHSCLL
Sequence of UniProt Q9BS92 (Q9BS92 whole entry, looked up): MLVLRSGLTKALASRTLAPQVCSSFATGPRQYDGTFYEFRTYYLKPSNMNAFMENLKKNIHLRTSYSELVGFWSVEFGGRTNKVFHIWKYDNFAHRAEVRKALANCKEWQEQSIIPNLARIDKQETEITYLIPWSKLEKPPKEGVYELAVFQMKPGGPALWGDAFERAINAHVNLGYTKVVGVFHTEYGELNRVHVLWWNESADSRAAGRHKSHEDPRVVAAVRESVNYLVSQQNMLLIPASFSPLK
Sequence of UniProt Q96RE7 (Q96RE7 whole entry, looked up): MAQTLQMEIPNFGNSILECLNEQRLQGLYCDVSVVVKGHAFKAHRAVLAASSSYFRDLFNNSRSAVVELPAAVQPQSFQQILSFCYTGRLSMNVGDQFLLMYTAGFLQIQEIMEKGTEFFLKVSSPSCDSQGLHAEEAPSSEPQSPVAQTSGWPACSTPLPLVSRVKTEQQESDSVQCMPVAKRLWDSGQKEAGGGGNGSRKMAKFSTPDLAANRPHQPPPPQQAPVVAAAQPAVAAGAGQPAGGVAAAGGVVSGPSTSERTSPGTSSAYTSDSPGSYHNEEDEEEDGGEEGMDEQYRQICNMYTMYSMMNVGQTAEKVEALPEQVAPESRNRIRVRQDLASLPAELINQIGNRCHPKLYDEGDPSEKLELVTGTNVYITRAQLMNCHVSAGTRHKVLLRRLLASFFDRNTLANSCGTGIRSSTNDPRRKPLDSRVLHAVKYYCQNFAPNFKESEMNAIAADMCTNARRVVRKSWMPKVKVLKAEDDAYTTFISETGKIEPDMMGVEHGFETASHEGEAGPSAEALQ
Sequence of UniProt Q13952 (Q13952 whole entry, looked up): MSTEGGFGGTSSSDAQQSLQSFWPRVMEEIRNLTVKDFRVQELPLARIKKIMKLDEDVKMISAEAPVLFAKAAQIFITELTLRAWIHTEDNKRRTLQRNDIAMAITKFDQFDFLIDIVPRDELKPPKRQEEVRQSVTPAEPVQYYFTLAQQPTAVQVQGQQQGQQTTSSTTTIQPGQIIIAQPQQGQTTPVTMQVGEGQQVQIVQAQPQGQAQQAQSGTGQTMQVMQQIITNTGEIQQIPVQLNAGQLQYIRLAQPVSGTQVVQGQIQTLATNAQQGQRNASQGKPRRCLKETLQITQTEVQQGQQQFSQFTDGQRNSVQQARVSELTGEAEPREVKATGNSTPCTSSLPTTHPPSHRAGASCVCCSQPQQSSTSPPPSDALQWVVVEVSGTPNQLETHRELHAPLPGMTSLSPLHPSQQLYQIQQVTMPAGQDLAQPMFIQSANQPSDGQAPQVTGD
Sequence of UniProt Q9H081 (Q9H081 whole entry, looked up): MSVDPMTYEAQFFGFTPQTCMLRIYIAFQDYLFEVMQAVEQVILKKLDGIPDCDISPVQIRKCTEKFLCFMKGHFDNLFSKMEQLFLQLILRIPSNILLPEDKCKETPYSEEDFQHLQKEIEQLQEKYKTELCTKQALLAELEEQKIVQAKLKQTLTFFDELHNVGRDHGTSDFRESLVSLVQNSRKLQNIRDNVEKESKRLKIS

Target | log2 fold change [1] | log2 fold change (filanesib) | log2 fold change (zotarolimus) | log2 fold change (idasanutlin) | log2 fold change (alisertib) | log2 fold change [2] | log2 fold change (gefitinib) | log2 fold change [3] | log2 fold change (lapatinib) | log2 fold change (pictilisib)
NARS2 (UniProt Q96I59) | -0.213 | -0.196 | 0.027 | -0.072 | -0.046 | 0.007 | -0.039 | 0.09 | -0.031 | -0.037
NCKAP1 isoform 2 (UniProt Q9Y2A7) | 0.019 | -0.042 | 0.025 | -0.035 | 0.067 | 0.008 | -0.009 | -0.038 | 0.016 | -0.049
MIS12 (UniProt Q9H081) | 0.079 | 0.004 | 0.077 | -0.011 | 0.06 | 0.035 | 0.026 | 0.032 | -0.048 | -0.005
NAA11 (UniProt Q9BSU3) | 0.077 | -0.026 | -0.022 | 0.037 | -0.066 | 0.13 | 0.037 | 0.116 | -0.085 | 
NEMP1 (UniProt O14524) | -0.041 | -0.247 | -0.021 | 0.034 | -0.084 | -0.487 (active) | -0.021 | 0.006 | 0.001 | -0.02
MT-ND1 (UniProt P03886) | -0.051 | 0.053 | 0.131 | -0.141 | -0.015 | -0.152 | 0.1 | 0.051 | -0.113 | 
OTULIN (UniProt Q96BN8) | 0.022 | -0.044 | -0.024 | -0.005 | 0.086 | 0.014 | 0 | -0.045 | 0.048 | 0.023
MRPL47 (UniProt Q9HD33) | -0.068 | 0.183 | 0.072 | -0.042 | -0.087 | -0.033 | -0.134 | -0.186 | 0.072 | 0.745 (active)
MLST8 (UniProt Q9BVC4) | 0.1 | -0.206 | -0.12 | -0.154 | 0.019 | 0.055 | -0.041 | -0.081 | -0.039 | 
NANS (UniProt Q9NR45) | -0.11 | -0.115 | 0.017 | -0.045 | -0.008 | -0.017 | -0.057 | -0.017 | -0.005 | -0.018
NUP85 (UniProt Q9BW27) | 0.01 | -0.009 | -0.022 | 0.016 | -0.061 | -0.038 | 0.025 | 0.043 | -0.042 | 0.049
NOP53 (UniProt Q9NZM5) | -0.111 | 0.533 | -0.008 | 0.365 | -0.1 | 0.037 | -0.127 | -0.207 | 0.163 | -0.335
NUMBL (UniProt Q9Y6R0) | -0.079 | 0.128 | -0.012 | -0.061 | -0.168 | 0.005 | 0.036 | -0.149 | 0.012 | -0.022
NFYB (UniProt P25208) | 0.245 | -0.036 | -0.024 | 0.066 | -0.097 | -0.047 | 0.039 | 0.02 | 0.078 | -0.155
NIPSNAP3B (UniProt Q9BS92) | -0.033 | -0.168 | 0.013 | 0.046 | -0.046 | -0.071 | -0.138 | 0.009 | -0.09 | 0.002
OGFOD1 (UniProt Q8N543) | -0.294 (active) | -0.05 | -0.02 | -0.038 | -0.021 | 0.001 | 0.015 | 0.041 | -0.034 | 0.065
NAT14 (UniProt Q8WUY8) | 0.151 | -0.001 | 0.107 | -0.041 | -0.013 | -0.086 | -0.016 | 0.12 | 0.081 | 
MRPS21 (UniProt P82921) | 0.007 | 0.032 | 0.026 | -0.293 | 0.043 | -0.053 | 0.019 | 0.021 | 0.261 | 
NFYC (UniProt Q13952) | -0.026 | -0.023 | 0.004 | -0.065 | -0.036 | 0.017 | -0.018 | 0.127 | 0.033 | 0.092
MRPS12 (UniProt O15235) | 0.018 | 0.074 | 0.039 | -0.162 | -0.03 | -0.088 | -0.078 | -0.062 | 0.082 | -0.177
MRPS2 (UniProt Q9Y399) | -0.052 | -0.05 | -0.02 | -0.054 | -0.19 | 0.005 | -0.036 | 0.006 | 0.071 | -0.015
MRPS5 (UniProt P82675) | -0.06 | 0.078 | 0.091 | -0.37 (active) | 0.021 | 0.015 | -0.026 | 0.02 | 0.054 | -0.026
NRDC isoform 2 (UniProt O43847) | 0 | -0.038 | 0.005 | -0.026 | 0.013 | 0.076 | -0.022 | -0.001 | -0.019 | -0.029
MRPS27 isoform 2 (UniProt Q92552) | 0.062 | 0.029 | 0.068 | -0.124 | -0.05 | -0.024 | 0.016 | -0.014 | 0.036 | -0.038
OXSR1 (UniProt O95747) | 0.014 | -0.009 | -0.007 | -0.068 | -0.073 | 0.018 | -0.007 | 0.034 | -0.033 | 0.028
MSTO1 (UniProt Q9BUK6) | -0.022 | -0.078 | -0.045 | -0.08 | 0.007 | 0.024 | -0.018 | 0.025 | -0.009 | 0.021
NA isoform 3 (UniProt Q4G0T1) | -0.007 | 0.049 | 0.044 | 0.052 | -0.09 | 0.039 | 0.016 | 0.106 | 0.112 | 
NNT (UniProt Q13423) | -0.008 | -0.08 | 0.015 | -0.076 | -0.041 | 0.037 | 0.016 | 0.031 | -0.031 | -0.01
NACC1 (UniProt Q96RE7) | 0.009 | -0.116 | 0.103 | 0.02 | 0.016 | -0.198 | 0.021 | 0.024 | -0.031 | -0.034
NPC1L1 (UniProt Q9UHC9) | -0.177 | -0.099 | -0.09 | -0.041 | -0.144 | 0.079 | 0.557 | 0.106 | -0.105 | 
